Assay outcomes from PubChem.
D2 PAM-1 – positive allosteric modulators of human D2 dopamine receptor. P14416. DiscoveRx D2 beta-arrestin cells, luminescence, 90 min; 100% = 57 uM dopamine signal. potentiation, % (concentration not given with the values). 360,000 tested, 0.23% active; in the data active means potentiation above about 50%; inconclusive means mostly about 30% to 49%
Target sequence (P14416 whole entry, looked up): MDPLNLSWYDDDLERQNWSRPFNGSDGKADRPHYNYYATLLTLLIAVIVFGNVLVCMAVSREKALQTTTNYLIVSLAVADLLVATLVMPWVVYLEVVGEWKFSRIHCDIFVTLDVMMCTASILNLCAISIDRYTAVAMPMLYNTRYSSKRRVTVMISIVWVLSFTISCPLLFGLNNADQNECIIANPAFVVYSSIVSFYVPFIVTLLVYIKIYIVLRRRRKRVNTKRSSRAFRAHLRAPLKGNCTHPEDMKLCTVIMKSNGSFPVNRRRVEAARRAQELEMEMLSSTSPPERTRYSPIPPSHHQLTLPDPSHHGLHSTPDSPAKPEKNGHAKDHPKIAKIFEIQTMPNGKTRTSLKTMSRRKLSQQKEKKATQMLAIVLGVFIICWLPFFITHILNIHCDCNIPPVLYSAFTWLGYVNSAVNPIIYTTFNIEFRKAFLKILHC
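PathHunter D2 cells, attached overnight at 37 deg C, received compound in DMSO plus dopamine at EC20 (50 nM final) for 90 min at 37 deg C. Beta-arrestin recruitment was read as luminescence after 1 h with detection reagent at ambient temperature.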
D2 ag-1 – human D2 receptor agonism in beta-arrestin assay; DiscoveRx PathHunter D2 beta-arrestin, luminescence, 90 min; 100% = 57 uM dopamine signal; activation, % (concentration not given with the values); 360,000 tested, 0.084% active; AID 624465; in the data active means activation above about 40%; inconclusive means between about 15% and that limit
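Agonist mode: compounds alone added to overnight-plated D2 PathHunter cells for 90 min at 37 C, with 57 uM final dopamine (EC100) defining full response. Beta-arrestin recruitment detected by chemiluminescent reagent, read after 1 h at ambient temperature.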
D2 antag – D2 dopamine receptor (human) antagonism; P14416; HEK293 TREx D2 cells, calcium flux, dopamine EC80; inhibition, % at 10 µM; 340,000 tested, 2% active; AID 485344; in the data active means inhibition above about 30%; inactive means below that, where a call was filed
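In this primary screen, negative modulation is detected by tracking calcium flux after an EC80 dopamine challenge in inducible HEK293 T-REx D2 cells preexposed to test compound for 180 s.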
D2 PAM-2 – D2 dopamine receptor (human) potentiation; 340,000 tested, 0.34% active; P14416; potentiation, % at 10 µM; HEK293 T-REx D2, calcium flux, EC20 dopamine potentiation; AID 485347;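 active means potentiation over 3 SD above the plate norm, cut at about 30% in these data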
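Tetracycline-induced Hek293 Trex D2 cells, force-coupled to calcium, loaded with no-wash calcium dye. Compound added with 180 s kinetic read for agonism, then EC20 dopamine and a further 180 s read for potentiation.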
D2 ag-2 – D2 dopamine receptor (human) agonism; HEK293 T-REx D2 cells, calcium flux agonist mode; 340,000 tested, 0.53% active; activation, % at 2 µM;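 active means activation over 3 SD above normal in the single-dose calcium agonist read, cut at about 30% in these data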
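In this primary screen, compounds producing a positive calcium signal within 180 s of addition to tetracycline-induced, force-coupled HEK293 Trex D2 cells are flagged; cells are dye-loaded with a no-wash calcium kit beforehand.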
Hits are given with their value; 0 = inactive; ? = inconclusive; - = no result given; ! = not active in a repeat. This is a sample that favours compounds with a hit; in the whole collection about 2.4% have one here.

SMILES	D2 PAM-1	D2 ag-1	D2 antag	D2 PAM-2	D2 ag-2
Cc1cccc(C2CC(=O)Oc3c2c(=O)oc2ccccc32)c1 (stereo not drawn)	-	-	-	0	-
C[C@@H]1CC[C@H]2[C@@H](C)C(=O)O[C@@H]3O[C@@]4(C)CC[C@@H]1[C@]32OO4	64	?	0	0	0
Cc1cc(OCC(=O)N2CCN(CCc3ccccn3)CC2)cc(C)c1Cl	-	-	-	-	0
O=C(Nc1ccon1)c1cccn(Cc2cccc([N+](=O)[O-])c2)c1=O	-	-	-	0	0
CN1/C(=C\C=C2C(=O)NC(=O)NC2=O)C(C)(C)c2ccccc21	0	0	0	-	50
CN1CCN(c2csc3ccc(F)cc3c2=O)CC1	-	-	-	0	-
Clc1ccc(C(OCCN2CCCCC2)c2ccccc2)cc1 (stereo not drawn)	0	0	43	0	0
CCN1C(=O)NC(=O)/C(=C/c2cc(C)n(-c3sc(C)c(C)c3C#N)c2C)C1=O	0	0	0	44	0
Cc1nc2ccccc2c(=O)n1-c1ccccn1	0	0	35	0	0
Cc1cccc(-c2nc(CN3C(=O)CN=C(c4ccccc4)c4ccccc43)c(C)o2)c1	-	-	-	0	0
O=C(Nc1ccc2c(c1)OCCO2)c1cccn(Cc2cccc(F)c2)c1=O	-	-	-	0	0
CCc1ccc(NC(=O)c2cccn(Cc3cccc([N+](=O)[O-])c3)c2=O)cc1	-	-	-	0	0
Nc1c(C(=O)NCc2ccco2)c2nc3ccccc3nc2n1CCN1CCCCC1	0	0	0	30	0
CCCCCCN1CCN(c2ccccc2Cl)CC1	0	0	76	0	0
Cn1c(O)c(C=Nc2ccc(F)cc2)c(=O)[nH]c1=O	0	0	35	0	0
CCCCCCCCCOc1ccc2[nH]cc(CCN)c2c1	-	-	0	0	0
CC(C)N1CCN(Cc2cccc([N+](=O)[O-])c2)CC1	0	0	0	-	0
CC1CCC2C(C)C(=O)OC3OC4(C)CCC1C32OO4 (stereo not drawn)	62	?	0	0	0
CN1CCN(c2ccc(N)cc2Cl)CC1	0	0	46	0	0
C[N+](C)(C)CCOC(=O)CBr	0	0	0	0	0
CCCN1CCc2cccc3c2[C@H]1Cc1ccc(O)c(O)c1-3	136	121	-	-	-
O=[N+]([O-])c1ccc(N2CCNCC2)cc1NCc1ccco1	0	0	61	0	0
Cc1ccccc1-n1c(C)nc2ccccc2c1=O	0	0	0	31	0
Cc1ccsc1C(=O)C1CCCN(Cc2cc(C(C)C)n[nH]2)C1 (stereo not drawn)	0	0	80	0	0
CCCCc1nn2c(=O)cc(COC(=O)Cc3ccccc3)nc2s1	-	-	-	0	0
SMILES	D2 PAM-1	D2 ag-1	D2 antag	D2 PAM-2	D2 ag-2
Cc1cccc(N=C2c3cc([N+](=O)[O-])ccc3-c3c2cc([N+](=O)[O-])cc3[N+](=O)[O-])c1	109	0	-	-	-
CCOc1ccc(NC(=O)c2c(O)[nH]c(=O)[nH]c2=O)cc1	0	0	-	-	-
Cc1ccc(-c2nc(CN3C(=O)CN=C(c4ccccc4Cl)c4cc(Cl)ccc43)c(C)o2)cc1	-	-	-	0	0
O=c1c2ccccc2nc(/C=C\c2ccc(F)cc2)n1-c1ccccc1F	-	-	-	0	0
C[C@@H]1C(=O)O[C@@H]2[C@H](O)C34[C@@H]5OC(=O)C3(O[C@H]3OC(=O)[C@H](O)C34[C@H](C(C)(C)C)[C@H]5O)[C@@]12O (stereo partly drawn)	0	0	37	0	0
Cc1cccc(-n2c(CC3C(=O)Nc4ccc(C)cc43)nc3ccccc3c2=O)c1 (stereo not drawn)	-	-	-	0	0
O=c1[nH]c2ccccc2n1CCCN1CCC(n2c(=O)[nH]c3cc(Cl)ccc32)CC1	-	-	97	-	-
Cc1ccc2c(c1)C1CN(C)CCC1N2S(=O)(=O)c1ccccc1 (stereo not drawn)	0	0	44	0	0
COC(=O)c1cncn1C(C)c1ccccc1 (stereo not drawn)	0	0	0	0	0
CC(/C=C(\C)Nc1ccccc1)=Nc1ccccc1	0	0	0	37	0
O=[N+]([O-])c1cccc(CN2CCN(Cc3ccc(Cl)cc3)CC2)c1	0	0	50	0	0
COc1ccc(NC(=O)CN2C(=O)C(C)N=C(c3ccccc3F)c3cc(Cl)ccc32)c(OC)c1 (stereo not drawn)	-	-	-	0	0
CN1/C(=C\C=Nc2ccccc2)C(C)(C)c2ccccc21	0	0	0	0	0
O=C(c1ccc(CS(=O)(=O)c2ccccc2)o1)N1CCC2(CC1)OCCO2	0	0	0	0	0
COc1ccc(CNC(=O)CCC(=O)N2C[C@H]3C[C@H](C2)c2cccc(=O)n2C3)cc1OC	0	0	36	0	0
Cc1ccccc1-c1nn2c(=O)cc(CN3CCN(C(=O)COc4ccccc4Cl)CC3)nc2s1	-	-	-	0	0
CN1CCC(OC(=O)C2c3ccccc3Oc3ccccc32)CC1	0	0	33	0	0
COc1ccc(OC)c(CN2CCCC(C(=O)c3sccc3C)C2)c1 (stereo not drawn)	0	0	51	0	0
O=Cc1c(C(=O)O)n(Cc2ccc(Cl)cc2)c2ccccc12	0	0	0	0	31
CN1CSC(=S)N(C)C1	0	0	42	0	0
CCCC1=C(C(=O)OCC)C2(C(=O)Nc3ccc(C)cc32)C(C#N)=C(N)O1 (stereo not drawn)	?	0	0	0	0
Cc1cccc(CN2CC=C(c3noc(CCC(=O)Nc4ccc(C)c(F)c4)n3)CC2)c1	-	-	-	0	0
C[C@@H]1C[C@H]2OC(=O)C3(CO3)[C@H]2[C@H](O)[C@]2(C)C(=O)C3OC3[C@@H]12 (stereo partly drawn)	-	-	41	0	0
COc1cccc(O)c1CN1CCCC(C(=O)c2sccc2C)C1 (stereo not drawn)	0	0	0	0	0
Cc1cccc(NC(=O)Cn2cc(C(=O)c3ccccc3)c3ccccc32)c1	-	-	-	0	0
SMILES	D2 PAM-1	D2 ag-1	D2 antag	D2 PAM-2	D2 ag-2
CC(=O)OCC[N+](C)(C)C	0	0	0	0	45
Cc1ccc(C(C)C)c(OCC#CCN2CCCC2)c1	61	0	35	0	0
Cc1ccsc1C(=O)C1CCCN(Cc2cccc(OCCO)c2)C1 (stereo not drawn)	0	0	52	0	0
Cc1cccc(-n2nc(C)c3c2NC(=O)CSC3c2ccccc2Cl)c1 (stereo not drawn)	-	-	-	0	0
CN1CCN(c2ccc([N+](=O)[O-])c(NCc3ccco3)c2)CC1	0	0	53	0	0
O=C(/C=C/c1c[nH]c2ccccc12)c1c(O)n(CCc2ccccc2)c(=O)[nH]c1=O	0	0	37	0	40
COc1ccc(C(=O)N2CCCC2=O)cc1	0	0	40	0	0
O=C1CC(c2ccc(F)cc2)c2c(c3ccccc3oc2=O)O1 (stereo not drawn)	-	-	-	0	-
O=C(Nc1ccc2c(c1)OCO2)c1cccn(Cc2cccc([N+](=O)[O-])c2)c1=O	-	-	-	0	0
